According to PubChem BioAssay (NCATS):
Records with an inconclusive call do not appear. A call without a number means that no potency is given here. Values without a mark were called inactive. Calls of active or inactive are those of the source. Unless noted, calls follow the shape of the full dose curve.

What was measured:
[1] = qHTS for Inhibitors of the Functional Ribonucleoprotein Complex (vRNP) of Lassa (LASV) Arenavirus: LASV Primary Screen - GLuc reporter signal (AID 1347082; calls by dose curve; tested in HEK293 reporter line; also: nearly all actives have a fitted effect of over 60% in size; as to activity change, negative = inhibition: series mostly up to about 57 µM)
[2] = qHTS for Inhibitors of the Functional Ribonucleoprotein Complex (vRNP) of Lassa (LASV) Arenavirus: Viability assay - alamar blue signal for LASV Primary Screen (AID 1347083; calls by dose curve; tested in HEK293 reporter line; also: nearly all actives have a fitted effect of over 80% in size; as to activity change, negative = reduced viability: series mostly up to about 57 µM)
[3] = qHTS for Inhibitors of the Functional Ribonucleoprotein Complex (vRNP) of Lymphocytic Choriomeningitis Arenaviruses (LCMV): Viability assay - alamar blue signal for LCMV Primary Screen (AID 1347085; calls by dose curve; tested in HEK293 reporter line; also: nearly all actives have a fitted effect of over 80% in size; as to activity change, negative = lower viability: series mostly up to about 57 µM)
[4] = molecular target: Nucleoprotein (Lymphocytic choriomeningitis virus (strain Armstrong)) (UniProt P09992); experiment: qHTS for Inhibitors of the Functional Ribonucleoprotein Complex (vRNP) of Lymphocytic Choriomeningitis Arenaviruses (LCMV): LCMV Primary Screen - GLuc reporter signal (AID 1347086); also: nearly all actives have a fitted effect of over 70% in size; as to activity change, negative = inhibition: series mostly up to about 57 µM
Sequence of Nucleoprotein (Lymphocytic choriomeningitis virus (strain Armstrong)) (P09992 whole entry, looked up): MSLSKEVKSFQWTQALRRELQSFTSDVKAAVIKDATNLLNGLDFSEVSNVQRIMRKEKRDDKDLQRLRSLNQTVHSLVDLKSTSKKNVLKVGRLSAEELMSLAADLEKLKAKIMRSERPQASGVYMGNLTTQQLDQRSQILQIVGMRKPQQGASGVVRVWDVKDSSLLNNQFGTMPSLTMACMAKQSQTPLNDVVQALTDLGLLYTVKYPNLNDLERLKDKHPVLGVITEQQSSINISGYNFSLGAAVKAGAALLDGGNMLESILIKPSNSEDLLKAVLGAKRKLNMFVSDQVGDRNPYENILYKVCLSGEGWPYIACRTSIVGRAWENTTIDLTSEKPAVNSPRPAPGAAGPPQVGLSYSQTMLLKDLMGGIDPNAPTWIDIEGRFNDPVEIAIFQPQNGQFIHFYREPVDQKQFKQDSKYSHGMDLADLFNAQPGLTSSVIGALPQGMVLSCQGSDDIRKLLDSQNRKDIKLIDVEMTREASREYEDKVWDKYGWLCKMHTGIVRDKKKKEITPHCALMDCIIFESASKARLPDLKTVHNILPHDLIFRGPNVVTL
Potency is read from the fitted curve at half-maximal effect.

CO[C@H]1[C@@H]2C=CO[C@@H](O[C@H]3O[C@@H](CO)[C@H](O)[C@@H](O)[C@@H]3O)[C@@H]2[C@@]2(CO)O[C@@H]12
Potency [1]: inactive
Potency [2]: inactive
Potency [3]: inactive
Potency [4]: inactive

CC[C@]1(O)C[C@@H]2CN(CCc3c([nH]c4ccccc34)[C@@](C(=O)OC)(c3cc4c(cc3OC)N(C=O)[C@@H]3C45CCN4CC=C[C@](CC)([C@H]45)[C@@H](OC(C)=O)[C@]3(O)C(=O)OC)C2)C1 (stereo not given in full)
Potency [1]: inactive
Potency [2]: inactive
Potency [3]: inactive
Potency [4]: inactive

CC1(C)C[C@H](O)[C@]2(CO)[C@H](O)C[C@]3(C)C(=CCC4[C@@]5(C)CC[C@H](O)C(C)(C)C5CC[C@]43C)[C@@H]2C1 (stereo not given in full)
Potency [1]: inactive
Potency [2]: inactive
Potency [3]: inactive
Potency [4]: inactive

O=c1c(O[C@@H]2OC([C@H](O)CO)[C@H](O)[C@H]2O)c(-c2ccc(O)c(O)c2)oc2cc(O)cc(O)c12 (stereo not given in full)
Potency [1]: inactive
Potency [2]: inactive
Potency [3]: inactive
Potency [4]: inactive

COC(=O)c1nccc2c1[nH]c1ccccc12
Potency [1]: inactive
Potency [2]: inactive
Potency [3]: inactive
Potency [4]: inactive

CC(C)=CCOc1ccc2ccc(=O)oc2c1
Potency [1]: inactive
Potency [2]: inactive
Potency [3]: inactive
Potency [4]: inactive

CC1(C)C[C@H](O)[C@@]23C[C@@H](OC2=O)[C@]2(C)C(=CCC4[C@@]5(C)CC[C@H](O)C(C)(C)C5CC[C@]42C)[C@@H]3C1 (stereo not given in full)
Potency [1]: inactive
Potency [2]: inactive
Potency [3]: inactive
Potency [4]: inactive

CC1(C)C2=CCCC(C)(C)[C@]23CC[C@H]1C3
Potency [1]: inactive
Potency [2]: inactive
Potency [3]: inactive
Potency [4]: inactive

CCOc1ccc(O)cc1
Potency [1]: inactive
Potency [2]: inactive
Potency [3]: inactive
Potency [4]: inactive

COC(/C=C(\C)CCC=C(C)C)OC
Potency [1]: inactive
Potency [2]: inactive
Potency [3]: inactive
Potency [4]: inactive

COc1cc2c(c(OC)c1OC)-c1c(cc3c(c1O)OCO3)C[C@@H](C)[C@@H](C)C2
Potency [1]: inactive
Potency [2]: inactive
Potency [3]: inactive
Potency [4]: inactive

C[C@H]1C[C@H]2[C@@H]3CCC4=CC(=O)C=C[C@]4(C)[C@@H]3C(=O)C[C@]2(C)[C@@]1(O)C(=O)CO
Potency [1]: inactive
Potency [2]: inactive
Potency [3]: inactive
Potency [4]: inactive

COc1ccc2[nH]c3c(c2c1)CCn1c-3nc2ccccc2c1=O
Potency [1]: inactive
Potency [2]: inactive
Potency [3]: inactive
Potency [4]: inactive

C[C@@H]1OC(O[C@H]2[C@H](Oc3cc(O)c4c(=O)c(O)c(-c5ccc(O)cc5)oc4c3)O[C@H](CO)[C@@H](O)[C@@H]2O)[C@H](O)[C@H](O)[C@H]1O (stereo not given in full)
Potency [1]: inactive
Potency [2]: inactive
Potency [3]: inactive
Potency [4]: inactive

COc1cccc(OC)c1
Potency [1]: inactive
Potency [2]: inactive
Potency [3]: inactive
Potency [4]: inactive

O=C1c2c(O)cc(O)cc2O[C@H](c2cc(O)c(O)c(O)c2)[C@H]1O
Potency [1]: inactive
Potency [2]: inactive
Potency [3]: inactive
Potency [4]: inactive

CC(C)=CCCC1(C)C=Cc2c(c(C)cc3c2[nH]c2cc(O)ccc23)O1 (stereo not given)
Potency [1]: inactive
Potency [2]: inactive
Potency [3]: inactive
Potency [4]: inactive

O[C@@H]1CCN2Cc3ccccc3N=C12
Potency [1]: inactive
Potency [2]: inactive
Potency [3]: inactive
Potency [4]: inactive

C[C@@H]1C(=O)O[C@@H]2CC34[C@H]5C[C@@H](C(C)(C)C)C36[C@H](OC(=O)[C@@H]6O)OC4(C(=O)O5)[C@@]12O (stereo not given in full)
Potency [1]: inactive
Potency [2]: inactive
Potency [3]: inactive
Potency [4]: inactive

CC(=O)C1CCC2(O)C3CCC4=CC(=O)CCC4(C)C3CCC12C (stereo not given)
Potency [1]: inactive
Potency [2]: inactive
Potency [3]: inactive
Potency [4]: inactive

C[C@H]1O[C@@H](O[C@H]2CC[C@@]3(C)C(CC[C@]4(C)C3C=C[C@]35OC[C@@]6(CCC(C)(C)C[C@H]63)[C@@H](O)C[C@]54C)[C@]2(C)CO)[C@H](O)[C@@H](O[C@@H]2O[C@H](CO)[C@@H](O)[C@H](O)[C@H]2O)[C@H]1O (stereo not given in full)
Potency [1]: inactive
Potency [2]: inactive
Potency [3]: inactive
Potency [4]: inactive

COc1ccc(C(=O)/C=C/c2ccc(O)cc2)c(O)c1CC=C(C)C
Potency [1]: inactive
Potency [2]: inactive
Potency [3]: inactive
Potency [4]: inactive

O=C1NC(=S)NC1=Cc1ccc(O)cc1
Potency [1]: inactive
Potency [2]: inactive
Potency [3]: inactive
Potency [4]: inactive

COc1ccc([C@H]2c3cc(OC)c(OC)cc3C[C@@H](C)[C@@H]2C)cc1OC
Potency [1]: inactive
Potency [2]: inactive
Potency [3]: inactive
Potency [4]: inactive

CC1(C)C(N(O)C(=O)Nc2ccc(Cl)cc2)N(c2ccc(Cl)cc2)C(=O)N1CC(=O)NN=CC=Cc1ccc([N+](=O)[O-])o1 (stereo not given)
Potency [1]: inactive
Potency [2]: inactive
Potency [3]: inactive
Potency [4]: inactive

CC(=O)Oc1ccc2c(C)cc(=O)oc2c1
Potency [1]: inactive
Potency [2]: inactive
Potency [3]: inactive
Potency [4]: inactive

CC12C=CC(=O)C=C1CCC1C2CCC2(C)C(C(=O)CO)CCC12 (stereo not given)
Potency [1]: inactive
Potency [2]: inactive
Potency [3]: inactive
Potency [4]: inactive

COC(=O)C1=COC(O[C@H]2OC(CO)[C@H](O)C(O)C2O)[C@H]2C1C(=O)C[C@@H]2C (stereo not given in full)
Potency [1]: inactive
Potency [2]: inactive
Potency [3]: inactive
Potency [4]: inactive

CCc1ccc(C=C2SC(=S)NC2=O)cc1
Potency [1]: inactive
Potency [2]: inactive
Potency [3]: inactive
Potency [4]: inactive

CC12CCC(C1)C(C)(C)C2=O (stereo not given)
Potency [1]: inactive
Potency [2]: inactive
Potency [3]: inactive
Potency [4]: inactive

CC(C)C(=O)COc1c2occc2cc2ccc(=O)oc12
Potency [1]: inactive
Potency [2]: inactive
Potency [3]: inactive
Potency [4]: inactive

C[N+](C)(C)C[C@H](O)CC(=O)[O-]
Potency [1]: inactive
Potency [2]: inactive
Potency [3]: inactive
Potency [4]: inactive

CCCCC[C@H](O)/C=C/[C@H]1OC(O)C[C@H](O)[C@@H]1C/C=C\CC(=O)O (stereo not given in full)
activity change, negative = inhibition [1]: -6.19% [at 0.757 µM]
activity change, negative = reduced viability [2]: 12.3% [at 0.757 µM]
activity change, negative = lower viability [3]: -0.195% [at 0.757 µM]
activity change, negative = inhibition [4]: 5.45% [at 0.757 µM]

CC(C)=CCC/C(C)=C/COC=O
Potency [1]: inactive
Potency [2]: inactive
Potency [3]: inactive
Potency [4]: inactive

C[C@]12CCC3C(C[C@@H](O)[C@H]4C[C@@H](O)CC[C@]34C)C1CC[C@@H]2O (stereo not given in full)
Potency [1]: inactive
Potency [2]: inactive
Potency [3]: inactive
Potency [4]: inactive

OCC(O)C(O)C(O)CO (stereo not given)
Potency [1]: inactive
Potency [2]: inactive
Potency [3]: inactive
Potency [4]: inactive

C[C@H]1O[C@H](O[C@H]2[C@H](O)[C@@H](O)[C@@H](O[C@H]3[C@H](O)[C@@H](O)C(O)O[C@H]3CO)O[C@H]2CO)[C@H](O)[C@@H](O)[C@H]1N[C@H]1C=C(CO)[C@@H](O)[C@H](O)[C@@H]1O (stereo not given in full)
Potency [1]: inactive
Potency [2]: inactive
Potency [3]: inactive
Potency [4]: inactive

CCOC(=O)/C=C/c1ccccc1
Potency [1]: inactive
Potency [2]: inactive
Potency [3]: inactive
Potency [4]: inactive

C=Cc1cc(OC)c2c(c1)c(=O)oc1c2cc(OC)c2c(O)ccc(C3OC(C)C(O)C(C)(O)C3O)c21 (stereo not given)
Potency [1]: inactive
Potency [2]: inactive
Potency [3]: inactive
Potency [4]: inactive

CC1=C2C(=O)C3C(CC=C4CC(O)CCC43C)C2CCC12OC1CC(C)CNC1C2C (stereo not given)
Potency [1]: inactive
Potency [2]: inactive
Potency [3]: inactive
Potency [4]: inactive

CCCCCCCCCCCCCCCCCC(=O)NCC(COP(=O)([O-])OCC[N+](C)(C)C)OCC (stereo not given)
Potency [1]: inactive
Potency [2]: inactive
Potency [3]: inactive
Potency [4]: inactive

COc1cc(OC)c2ccc(=O)oc2c1
Potency [1]: inactive
Potency [2]: inactive
Potency [3]: inactive
Potency [4]: inactive

OC[C@H]1O[C@@H](O[C@H]2[C@@H](O)[C@@](O)(CO)O[C@@H]2CO)[C@H](O)[C@@H](O)[C@@H]1O
Potency [1]: inactive
Potency [2]: inactive
Potency [3]: inactive
Potency [4]: inactive

Cn1ncc(S(=O)(=O)Cc2ccccc2)c(Br)c1=O
Potency [1]: inactive
Potency [2]: inactive
Potency [3]: inactive
Potency [4]: inactive

NC1C(O)OC(CO)[C@@H](O)[C@@H]1O[C@H]1O[C@@H](C(=O)O)C(O)C(O)C1O (stereo not given in full)
Potency [1]: inactive
Potency [2]: inactive
Potency [3]: inactive
Potency [4]: inactive

O=C1c2ccccc2C(=O)c2c(O)c(O)cc(O)c21
Potency [1]: inactive
Potency [2]: inactive
Potency [3]: inactive
Potency [4]: inactive

C[C@]12CC[C@@H](O)CC1=CC(=O)C1C2CC[C@]2(C)C(=O)[C@H](O)CC12 (stereo not given in full)
Potency [1]: inactive
Potency [2]: inactive
Potency [3]: inactive
Potency [4]: inactive

CC/C=C\CCOC(C)=O
Potency [1]: inactive
Potency [2]: inactive
Potency [3]: inactive
Potency [4]: inactive

O=C(Nc1nnc(-c2ccco2)o1)c1cc(-c2ccccc2)nc2ccccc12
Potency [1]: inactive
Potency [2]: inactive
Potency [3]: inactive
Potency [4]: inactive

CCN1CC2(COC(=O)c3ccccc3N)CCC(OC)C34C5CC6C(OC)CC(O)(C5C6OC)C(O)(C(OC)C23)C14 (stereo not given)
Potency [1]: inactive
Potency [2]: inactive
Potency [3]: inactive
Potency [4]: inactive

CC12C=CC(=O)C=C1CCC1C2C(=O)CC2(C)C(=O)CCC12 (stereo not given)
Potency [1]: inactive
Potency [2]: inactive
Potency [3]: inactive
Potency [4]: inactive

COc1ccc(C(C)=O)cc1
Potency [1]: inactive
Potency [2]: inactive
Potency [3]: inactive
Potency [4]: inactive

COc1cc2cc(Oc3ccc4ccc(=O)oc4c3)c(=O)oc2cc1O[C@@H]1O[C@H](CO)[C@@H](O)[C@H](O)[C@H]1O
Potency [1]: inactive
Potency [2]: inactive
Potency [3]: inactive
Potency [4]: inactive

Cc1cc(OCCCc2c(C(=O)O)n(Cc3cccnc3)c3c(-c4c(COc5ccc(N6CCN([S+](C)(=O)[O-])CC6)cc5)nn(C)c4C)cccc23)cc(C)c1Cl
Potency [1]: inactive
Potency [2]: inactive
Potency [3]: inactive
Potency [4]: inactive

COC(=O)C1(Cc2ccc(O)c(CC3OC3(C)C)c2)OC(=O)C(O)=C1c1ccc(O)cc1 (stereo not given)
Potency [1]: inactive
Potency [2]: inactive
Potency [3]: inactive
Potency [4]: inactive

COC(=O)c1cc(=O)cc(C(=O)OC)o1
Potency [1]: inactive
Potency [2]: inactive
Potency [3]: inactive
Potency [4]: inactive

C=C(CO)CC1CC(O)[C@]2(C)OC3CC4OC5C[C@]6(C)O[C@]7(C)CCC8OC9C[C@]%10(C)OC%11C(C)=CC(=O)OC%11CC%10OC9C[C@@H](C)C8OC7CC6O[C@]5(C)C/C=C\C4OC3CC2O1 (stereo not given in full)
Potency [1]: inactive
Potency [2]: inactive
Potency [3]: inactive
Potency [4]: inactive

C/C=C1\CN2[C@H]3C[C@@]45c6ccccc6N(C)[C@H]4[C@@H]2CC1C3[C@H]5O (stereo not given in full)
Potency [1]: inactive
Potency [2]: inactive
Potency [3]: inactive
Potency [4]: inactive

CC(C)(O)Cn1c(NC(=O)c2ccc(-c3cn[nH]c3)s2)nc2cc(CN3CCOCC3)ccc21
Potency [1]: 3.43 µM (active)
Potency [2]: 3.43 µM (active)
Potency [3]: 4.32 µM (active)
Potency [4]: 10.9 µM (active)

CC(C)=CCC[C@](C)(O)C1CC[C@]2(C)C1[C@H](O)CC1[C@@]3(C)CC[C@H](O[C@@H]4O[C@H](CO)[C@@H](O)[C@H](O)[C@H]4O[C@@H]4O[C@H](CO)[C@@H](O)[C@H](O)[C@H]4O)C(C)(C)C3CC[C@]12C (stereo not given in full)
Potency [1]: inactive
Potency [2]: inactive
Potency [3]: inactive
Potency [4]: inactive
